Source: PubChem BioAssay AID1159580 (chemical genetic matrix, 2015)
Hit rate of the full screen: of about 5,500 compounds, about 2,000 (36%) were called active. About 18% were inconclusive and are not listed. No stated cut-off is given here; in the data, active means normalized growth mostly below about 0.91 (no sharp cut-off); inconclusive means no clear call, values can overlap the other calls; inactive means mostly above about 0.92. This is one part of the list.

Experiment: chemical genetic growth profiling, strain panel (AID 1159580);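 further: tested at 20 µM; growth read once vehicle control cultures reached saturation at 30 °C; 1 = growth at the plate median or of vehicle wells; lower values mean less growth of the strain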
Conditions: growth OD
[1] = S. cerevisiae deletion strains, locus YNL153C, strain GIM3, active compounds read low
[2] = S. cerevisiae deletion strains, locus YPL241C, strain CIN2, active compounds read low

Measured: normalized growth

NC(=S)c1ccc2nonc2c1
inactive: S. cerevisiae deletion strains, locus YAL013W, strain DEP1, active compounds read low 0.999 | S. cerevisiae deletion strains, locus YBR229C, strain ROT2, active compounds read low 1 | S. cerevisiae deletion strains, locus YDL101C, strain DUN1, active compounds read low 0.984 | S. cerevisiae deletion strains, locus YDL134C, strain PPH21, active compounds read low 0.986 | S. cerevisiae deletion strains, locus YDR150W, strain NUM1, active compounds read low 0.927 | S. cerevisiae deletion strains, locus YEL061C, strain CIN8, active compounds read low 1 | S. cerevisiae deletion strains, locus YGR078C, strain PAC10, active compounds read low 1 | S. cerevisiae deletion strains, locus YGR229C, strain SMI1, active compounds read low 0.994 | S. cerevisiae deletion strains, locus YHR030C, strain SLT2, active compounds read low 0.991 | S. cerevisiae deletion strains, locus YHR087W, strain rtc3, active compounds read low 0.996 | S. cerevisiae deletion strains, locus YJR043C, strain POL32, active compounds read low 1.02 | S. cerevisiae deletion strains, locus YJR075W, strain HOC1, active compounds read low 1.01 | S. cerevisiae deletion strains, locus YLR039C, strain RIC1, active compounds read low 1.04 | S. cerevisiae deletion strains, locus YLR058C, strain SHM2 (second series), active compounds read low 1 | S. cerevisiae deletion strains, locus YLR085C, strain ARP6, active compounds read low 0.945 | S. cerevisiae deletion strains, locus YLR262C, strain YPT6, active compounds read low 1.02 | S. cerevisiae deletion strains, locus YML094W, strain GIM5, active compounds read low 0.982 | S. cerevisiae deletion strains, locus YMR219W, strain ESC1, active compounds read low 0.992 | S. cerevisiae deletion strains, locus YMR263W, strain SAP30, active compounds read low 1.03 | S. cerevisiae deletion strains, locus YMR307W, strain GAS1, active compounds read low 1.03 | [1] 1.01 | S. cerevisiae deletion strains, locus YNL298W, strain CLA4 (second series), active compounds read low 1.02 | S. cerevisiae deletion strains, locus YNL322C, strain KRE1, active compounds read low 0.996 | S. cerevisiae deletion strains, locus YNR030W, strain Alg12, active compounds read low 0.988 | S. cerevisiae deletion strains, locus YOL006C, strain TOP1, active compounds read low 0.976 | S. cerevisiae deletion strains, locus YPL055C, strain LGE1, active compounds read low 1.09 | [2] 0.963 | S. cerevisiae deletion strains, locus YPR135W, strain CTF4, active compounds read low 1.13 | S. cerevisiae strains, strain wild type, active compounds read low 0.994

COc1ccccc1CNCCCCCCNCCCCCCCCNCCCCCCNCc1ccccc1OC
inactive: S. cerevisiae deletion strains, locus YAL040C, strain CLN3, active compounds read low 1.01 | S. cerevisiae deletion strains, locus YCL061C, strain MRC1 (second series), active compounds read low 0.96 | S. cerevisiae deletion strains, locus YDR363W, strain ESC2, active compounds read low 0.906 | S. cerevisiae deletion strains, locus YER002W, strain NOP16, active compounds read low 1.03 | [1] 0.942 | S. cerevisiae deletion strains, locus YNL175C, strain NOP13, active compounds read low 0.992 | S. cerevisiae deletion strains, locus YNL197C, strain WHI3, active compounds read low 1.03 | S. cerevisiae deletion strains, locus YNL224C, strain SQS1, active compounds read low 1.03 | S. cerevisiae deletion strains, locus YOR083W, strain WHI5 (second series), active compounds read low 0.875 | [2] 0.96
